Test results as given in PubChem BioAssay (NCI).
This is part of a sample that, as a whole, favours compounds with a hit. Of some 79,000 tested, about 15% had one in any assay. The source made the active and inactive calls. No stated cut-off is given here; in the data, active means growth inhibition above about 70%; inactive means the rest.

Columns and labels:
[1] = NCI Yeast Anticancer Drug Screen. Data for the rad50 strain (AID 155);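 further: 0% = growth of vehicle-only cultures of the same strain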; settings: S. cerevisiae rad50 strain growth inhibition, hits give high values; at 50.0 µM unless noted
Procedure, shortened: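 DNA repair mutant yeast, compound exposure, growth read-out; inhibition is taken relative to vehicle.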

[2] = NCI Yeast Anticancer Drug Screen. Data for the mec2-1 strain (AID 157); settings: S. cerevisiae mec2-1 strain, hits give high values; at 50.0 µM unless noted
Procedure, shortened: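 Strain: mec2-1 (DNA repair/cell cycle alteration). Compound exposure, then growth measured; inhibition expressed relative to vehicle.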

[3] = NCI Yeast Anticancer Drug Screen. Data for the sgs1 mgt1 strain (AID 161);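 further: 0% = growth of cultures given vehicle only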; settings: S. cerevisiae sgs1 mgt1 strain, hits give high values; at 50.0 µM unless noted
Procedure, shortened: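 Genetically altered yeast, compound exposure, growth inhibition relative to vehicle.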

[4] = NCI Yeast Anticancer Drug Screen. Data for the cln2 rad14 strain (AID 165);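 further: 0% = growth equal to vehicle treated cultures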; settings: S. cerevisiae cln2 rad14 strain, hits give high values; at 50.0 µM unless noted
Procedure, shortened: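 Compounds are applied to the cln2 rad14 yeast strain, and growth is then compared with that of vehicle-treated cultures to give inhibition.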

[5] = NCI Yeast Anticancer Drug Screen. Data for the bub3 strain (AID 167); settings: S. cerevisiae bub3 mutant strain, hits give high values; at 50.0 µM unless noted
Procedure, shortened: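 In this screen, a yeast mutant lacking normal mitotic checkpoint function is challenged with compound. Relative growth versus vehicle gives the inhibition value.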

[6] = NCI Yeast Anticancer Drug Screen. Data for the mlh1 rad18 strain (AID 175); settings: S. cerevisiae mlh1 rad18 strain growth inhibition, hits give high values; at 50.0 µM unless noted
Procedure, shortened: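 Read-out is yeast growth inhibition, calculated against vehicle-only controls. The compound was applied to a strain engineered with DNA damage repair alterations.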

Measured: growth inhibition

Cc1ccc(Cl)c(NC(=O)Nc2ccccc2Cl)c1
inactive: [1] -3.7% | [2] 3.65% | [3] -7.2% | [4] -15.2% | [5] -2.5% | [6] 20.4%

CCOC(OCC)C1(C)CC=CCC1 (stereo unspecified)
inactive: [1] 20.4% | [2] 11.3% | [3] 5.05% | [4] -3.4% | [5] 3.15% | [6] 6.4%

CSc1ccc(Cl)cc1
inactive: [1] 6% | [2] -4.55% | [3] 1.7% | [4] 16.9% | [5] -1.2% | [6] 16.1%

O=C1CN2CCC1C/C2=C\c1ccnc2c(Cl)cc(Cl)cc12 (stereo unspecified)
inactive: [1] 7.75% | [2] -7.55% | [3] -0.9% | [4] -3.4% | [5] -12% | [6] 19.2%

COc1ccc(/C=N/NC(=S)NN)cc1
inactive: [1] -6.6% | [2] 9.1% | [3] 13% | [4] -18.9% | [5] 33.6% | [6] 13.2%

CN1C=C(C(N)=O)Cc2ccsc21
inactive: [1] 10.7% | [2] -10.8% | [3] -15.8% | [4] -8.95% | [5] -17.1% | [6] -18.5%

CCCCCC[N+]1([O-])CC[N+]([O-])(CCCCCC)CC1 (stereo unspecified)
inactive: [1] -6.6% | [2] -7.9% | [3] -1.55% | [4] -43.4% | [5] 0.35% | [6] 7.35%

OC(COc1cccc(C(F)(F)F)c1)CN1CCN(c2cccc(F)c2)CC1 (stereo unspecified)
active: [1] 98.7% | [2] 99% | [3] 99.1% | [4] 97.9% | [5] 98.7% | [6] 99%

Nc1ccc(N=Nc2c(S(=O)(=O)O)cc3ccccc3c2S(=O)(=O)O)cc1
inactive: [1] -23% | [2] -30.4% | [3] -38.2% | [4] -18.3% | [5] -46.5% | [6] -27.6%

CC1CC(=O)Nc2nc3ccccc3n21 (stereo unspecified)
inactive: [1] 7.15% | [2] 6.65% | [3] -25.2% | [4] -44.9% | [5] -21.8% | [6] -28.8%

COC1CC(n2ccc(=O)[nH]c2=O)OC1CO (stereo unspecified)
inactive: [1] -8.25% | [2] -10.6% | [3] 2.65% | [4] 28.1% | [5] -25.6% | [6] 6.4%

Nc1c(Br)cc(Br)cc1C(=O)O
inactive: [1] 23.9% | [2] -14.1% | [3] 42.2% | [4] 17.1% | [5] -6.95% | [6] 5.7%

COC1(OC)C(C#N)=C(c2ccccc2)C1(OC)OC
inactive: [1] -8% | [2] -6.25% | [3] -6.5% | [4] -19.9% | [5] -14% | [6] -6.8%

Cc1cc2cccc(Cl)c2nc1C(=O)c1ccccc1
inactive: [1] -9.3% | [2] -12.3% | [3] -9.3% | [4] 22.4% | [5] -7.4% | [6] -12.6%

[S-]c1n[n+](-c2ccccc2)cs1
inactive: [1] 2.95% | [2] 2.1% | [3] 0.15% | [4] -5.25% | [5] -23% | [6] 3.1%

CC(C)C(C=O)C(O)(C(F)(F)F)C(F)(F)F (stereo unspecified)
inactive: [1] 2.3% | [2] -2.8% | [3] -30.6% | [4] 13.3% | [5] 22.3% | [6] 0.5%

CCC1=CCN(c2ccccn2)OC1c1ccc(OC)cc1 (stereo unspecified)
inactive: [1] 32.6% | [2] 13.7% | [3] 49.2% | [4] 22.3% | [5] 40.2% | [6] 24.1%

CCN(CC)CCN=Cc1ccccc1OC
inactive: [1] 15.9% | [2] -29.5% | [3] -3.85% | [4] 3.15% | [5] 11.3% | [6] 15.2%

N/N=C1\C(=O)N(C2CCCCCC2)C(=O)C1C(=O)NC1CCCCCC1 (stereo unspecified)
inactive: [1] -13.3% | [2] -32.6% | [3] -7.2% | [4] -68.7% | [5] -18.8% | [6] -26.2%

COc1ccc2nc3cc(Cl)ccc3c(Nc3ccccc3-c3ccccc3Nc3c4ccc(Cl)cc4nc4ccc(OC)cc34)c2c1
inactive: [1] 6.85% | [2] -8.75% | [3] -18.1% | [4] 17.5% | [5] 2.1% | [6] -27.8%

CCCCSc1ncnc2nc[nH]c12
inactive: [1] -38% | [2] -15.4% | [3] -9.05% | [4] -21.4% | [5] -7.45% | [6] -15.7%
